One experiment relates to RARa:RXR (NR concentration 270 nM, RXRa partner concentration 90 nM). Kind of experiment: PBM binding z-score (relative to random genomic background probes); higher = stronger binding; sequences stand for … in GC…GCGATTGACAGCGTAGAATGAAGG
Summed up:
(§1)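 Probes were double-stranded and carried 34-nt variable regions with direct-repeat seeds, single-nucleotide variants, half-site ablations and random human genomic background sequences, printed on custom Agilent 4×180K protein-binding microarrays. Arrays were incubated 1 h with ligand-free nuclear receptor dimers in PBS pH 7.4, 2% milk, 0.02% Triton X-100, 1 mM DTT, 0.2 mg/mL BSA and 0.4 mg/ml salmon testes DNA. Antibodies against each partner (one per run) detected binding, and scanned fluorescence was regression-normalized. Binding z-scores use the random background probes as reference.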
CCGACTGGGGAAAAGGTTACCATACTCAGTACGA displayed a PBM binding z-score of 1.8.

Regarding CAAACGAGGGCATGAGTTGATAGCAAATGCCGAT, the PBM binding z-score turned out to be 0.752.

The sequence TTACCAAAGTGAGCTGAGGTCGTTGATCCAACTC returned a PBM binding z-score of 1.44.

In turn, TCGAGTAGGTTAGTGGCATTCAGAATGGCGTCGA gave a PBM binding z-score of -0.0955.

CCAGACAGGTGAGAAGGTAATTCAGCCTCGATTA showed a PBM binding z-score of 0.349.

CGTCCAAGGTCAGCAGGTCAGTGTAAGCGACGTG showed a PBM binding z-score of 5.09.

GCAGACAGGTGAAACGAAGGTAACTCAGGGTGGC registered a PBM binding z-score of 0.681.

GCGATTGGGGCATCAGCAGGTTACCATAACTTAA returned a PBM binding z-score of 0.281.

In turn, CCTTACGGGTCACTCCGGGTTATAGCATCGGAGT had a PBM binding z-score of 3.88.

CCTAGCAGGCCTATCTGGGTCACTCAAGGCTTGA returned a PBM binding z-score of 1.38.

ACTCGGAGCACAAAGGTCAGAGCTACGCCAGTGA displayed a PBM binding z-score of 4.5.

With AGAGTGAGGTTAAGATCAGGGAAACAGAATACAT, the PBM binding z-score worked out at 2.02.

Regarding CAAACTAGGTCGCGAAAGGTCAAAGTCGAATGAC, the PBM binding z-score is 6.77.

CAAACTAGGTCTAAGGTCAAAGTCGAGCCAACCA: the PBM binding z-score was determined as 4.7.

Regarding GATACAGGGTCAAGGCCAGAGTTCGCGTATTGAT, the PBM binding z-score was found to be 5.07.

CCTACTAGGCCACGAAAGGTCATTGATTCAGTGA displayed a PBM binding z-score of 5.45.

AGAATGAGGTTAAGATCAGGGACACAGAATACAT came in with a PBM binding z-score of 2.14.

TCTTGTAGATCTAGCAGGTTAAGAAAGCCTGAGT returned a PBM binding z-score of 0.57.

On to CCGAGTAGGTTATAGGGCATTCAGGCAACGGTGA, for which the PBM binding z-score stood at 0.863.

Sequence TAGCCTAGGTCTTTCAGGGGCCAGTATAGAAAGC showed a PBM binding z-score of -0.214.

The sequence CCTGGTAGGTCAATGGTCAGCTAAAGCAGCTCGC had a PBM binding z-score of 2.11.

As to CCTACTGTGCCAAGGTCATTGATCAGTCAAAGCA, the PBM binding z-score amounted to 3.76.

Sequence TCTCGTTGGTCAAAGGTCACACACTCGAAATGCG displayed a PBM binding z-score of 7.31.

With TAGCCTAGGTCATTGGGCCACTATAGTACGCATC, the PBM binding z-score was 2.14.

With TAGCCTAGGTCATTCAGTGGCCAGTATAGAAAGC, the PBM binding z-score turned out to be 2.22.

The sequence TGAATGAGGTTATAAGATGAGGGAACGTTGCAAA yielded a PBM binding z-score of 1.49.

In turn, CAAACTAGGCCAAAGGTCAAAGTCGAGCCAACCA came in with a PBM binding z-score of 6.35.

Sequence GCAGGCAGGTGAAACGCAGGTAACTCAGGGTGGC came in with a PBM binding z-score of 0.429.

The sequence CTCGAAAGGTCGGTTGAGGTTAGTATACGGATAA yielded a PBM binding z-score of 3.04.

Sequence CCAACTAGGTCAAGGACAGTGAATCTCCGCACGC registered a PBM binding z-score of 2.01.

As to CCGACTGGGGCATAAAGGTTACCATACCATCCGG, the PBM binding z-score came to 1.83.

ACTAGTTGGTCAGCTGAGGTCAGACACAATTCGG gave a PBM binding z-score of 2.75.

With AGTCAAAGTTCATCTAGGTACCGTAAGATATGCT, the PBM binding z-score came to 3.85.

In the case of CCGACAGGGGCAAAGGTTACCATACTCAGTACGA, the PBM binding z-score was 5.32.

CCTATTGGGCCATTCAGAGGTCATTGATCATATG registered a PBM binding z-score of 4.7.

Consider CCTATTAGTTGACCCTAAGGGCAACCGAAGCTCG, for which the PBM binding z-score came out at 4.62.

Sequence AGTCAAAGTTCCCTAGGTAACGTAAGATTCAGCT showed a PBM binding z-score of -0.125.

The sequence TGTAGCAGGCCAGAGGGTCACTCAAGAGGTACGG came in with a PBM binding z-score of 2.51.

In the case of TAGCCTTGGTCAGATCGGGCCAGTATACGCTATA, the PBM binding z-score is -0.611.

ATCCCTAGGTAAAGTTCAGTGAAAGATCGATAGA gave a PBM binding z-score of 0.943.

A further experiment concerns RARa homodimer (NR concentration 270 nM). The experiment is described as above. Summed up:
as §1
For CCGACTGGGGAAAAGGTTACCATACTCAGTACGA, the PBM binding z-score was 0.0679.

Consider CAAACGAGGGCATGAGTTGATAGCAAATGCCGAT, for which the PBM binding z-score was -0.274.

For TTACCAAAGTGAGCTGAGGTCGTTGATCCAACTC, the PBM binding z-score was -1.13.

TCGAGTAGGTTAGTGGCATTCAGAATGGCGTCGA gave a PBM binding z-score of -0.37.

In turn, CCAGACAGGTGAGAAGGTAATTCAGCCTCGATTA had a PBM binding z-score of 0.94.

On to CGTCCAAGGTCAGCAGGTCAGTGTAAGCGACGTG, for which the PBM binding z-score was found to be 1.36.

In turn, GCAGACAGGTGAAACGAAGGTAACTCAGGGTGGC showed a PBM binding z-score of -0.536.

With GCGATTGGGGCATCAGCAGGTTACCATAACTTAA, the PBM binding z-score is -0.368.

Consider CCTTACGGGTCACTCCGGGTTATAGCATCGGAGT, for which the PBM binding z-score is 0.188.

CCTAGCAGGCCTATCTGGGTCACTCAAGGCTTGA: the PBM binding z-score is -0.645.

Sequence ACTCGGAGCACAAAGGTCAGAGCTACGCCAGTGA came in with a PBM binding z-score of 0.544.

Sequence AGAGTGAGGTTAAGATCAGGGAAACAGAATACAT came in with a PBM binding z-score of 1.55.

CAAACTAGGTCGCGAAAGGTCAAAGTCGAATGAC: the PBM binding z-score was found to be 2.38.

In the case of CAAACTAGGTCTAAGGTCAAAGTCGAGCCAACCA, the PBM binding z-score was determined as 1.21.

With GATACAGGGTCAAGGCCAGAGTTCGCGTATTGAT, the PBM binding z-score is 1.32.

For the sequence CCTACTAGGCCACGAAAGGTCATTGATTCAGTGA, the PBM binding z-score turned out to be 2.79.

AGAATGAGGTTAAGATCAGGGACACAGAATACAT gave a PBM binding z-score of 1.57.

With TCTTGTAGATCTAGCAGGTTAAGAAAGCCTGAGT, the PBM binding z-score came to 0.175.

Regarding CCGAGTAGGTTATAGGGCATTCAGGCAACGGTGA, the PBM binding z-score was 0.46.

TAGCCTAGGTCTTTCAGGGGCCAGTATAGAAAGC: the PBM binding z-score was -1.24.

For the sequence CCTGGTAGGTCAATGGTCAGCTAAAGCAGCTCGC, the PBM binding z-score was 1.12.

Sequence CCTACTGTGCCAAGGTCATTGATCAGTCAAAGCA returned a PBM binding z-score of 1.37.

The sequence TCTCGTTGGTCAAAGGTCACACACTCGAAATGCG showed a PBM binding z-score of 3.39.

TAGCCTAGGTCATTGGGCCACTATAGTACGCATC returned a PBM binding z-score of -0.101.

The sequence TAGCCTAGGTCATTCAGTGGCCAGTATAGAAAGC had a PBM binding z-score of -0.566.

For the sequence TGAATGAGGTTATAAGATGAGGGAACGTTGCAAA, the PBM binding z-score is 0.262.

In turn, CAAACTAGGCCAAAGGTCAAAGTCGAGCCAACCA showed a PBM binding z-score of 0.602.

With GCAGGCAGGTGAAACGCAGGTAACTCAGGGTGGC, the PBM binding z-score was -0.796.

CTCGAAAGGTCGGTTGAGGTTAGTATACGGATAA registered a PBM binding z-score of 0.202.

CCAACTAGGTCAAGGACAGTGAATCTCCGCACGC gave a PBM binding z-score of 1.21.

Sequence CCGACTGGGGCATAAAGGTTACCATACCATCCGG returned a PBM binding z-score of 0.301.

ACTAGTTGGTCAGCTGAGGTCAGACACAATTCGG returned a PBM binding z-score of 0.218.

AGTCAAAGTTCATCTAGGTACCGTAAGATATGCT yielded a PBM binding z-score of 1.42.

Take CCGACAGGGGCAAAGGTTACCATACTCAGTACGA: the PBM binding z-score is -0.576.

Sequence CCTATTGGGCCATTCAGAGGTCATTGATCATATG yielded a PBM binding z-score of 0.541.

Sequence CCTATTAGTTGACCCTAAGGGCAACCGAAGCTCG came in with a PBM binding z-score of 2.32.

In the case of AGTCAAAGTTCCCTAGGTAACGTAAGATTCAGCT, the PBM binding z-score is -0.463.

Sequence TGTAGCAGGCCAGAGGGTCACTCAAGAGGTACGG returned a PBM binding z-score of -0.395.

TAGCCTTGGTCAGATCGGGCCAGTATACGCTATA gave a PBM binding z-score of -1.58.

For ATCCCTAGGTAAAGTTCAGTGAAAGATCGATAGA, the PBM binding z-score was 1.49.
